# Active and inactive are the calls of the source.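 Rule for the calls, unless noted: active = inhibition of the reporter signal at or above 50%; inactive = inhibition below 50%.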
# Legend:
# [1] = inhibitors of TNFa-induced NFkB p65 translocation, primary screen, imaging, HUVEC, MLSMR starter and 10KST1 sets (AID 438;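 active = inhibition above 20% together with a positive visual image hit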;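 note: compound added about 3h40 before a 20 min TNFalpha stimulation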;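 for inhibition: signal is the nuclear over cytoplasmic p65 intensity ratio per well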); settings: HUVEC TNFa-induced p65 nuclear translocation; cell count: measured here: nuclei count (cytotoxicity indicator), at 2.08 µM; inhibition: at 2 µM, stronger effect = higher value, 0% TNFa-plus-vehicle, 100% no-TNFa wells
# [2] = inhibitors of mutant huntingtin aggregation, primary screen, imaging, exon1htt(103Q)mCFP cells, high-content imaging (AID 483;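 active = visual image review flags a hit and inhibition of aggregation exceeds 20%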;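 note: compound exposure lasted 3 days before fixation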;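 for nuclei count: percent of the per-plate median nuclei count of sample wells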); settings: exon1htt(103Q)mCFP cell line, aggregate imaging, at 2 µM; inhibition of aggregation: stronger effect = higher value; nuclei count: measured here: cell count, toxicity
# [3] = inhibitors of E-selectin induction by TNFa, primary screen, imaging, HUVEC, immunofluorescence, MLSMR starter and 10KST1 sets (AID 487;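 active = visually confirmed hit in the image check and inhibition above 20%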;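 for inhibition: signal is fraction of cell area covered by stained E-selectin grains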;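 for nuclei count: 100% = median nuclei count of all wells on the same plate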); settings: HUVEC TNFalpha-induced E-selectin immunofluorescence imaging, at 2 µM; inhibition: stronger effect = higher value; nuclei count: measured here: cell number, toxicity
# [4] = target: Voltage-gated potassium channel subunit beta-2 (Rattus norvegicus) (UniProt P62483); assay: KvBeta enzyme negative modulators, primary screen, biochemical, NADPH fluorescence (AID 622;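 active = fluorescence slope higher than the sample average by over 3 SD, cut at about -0.22 in these data, passing the limit was not always enough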;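 note: slope of raw intensity against log time taken from 70 to 1610 s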); settings: recombinant KvBeta, 4-cyanobenzaldehyde reduction, at 10 µM, stronger effect = higher value
# [5] = target: Voltage-gated potassium channel subunit beta-2 (Rattus norvegicus) (UniProt P62483); assay: KvBeta positive modulators, primary screen, biochemical, NADPH fluorescence (AID 623;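 active = NADPH fluorescence slope more negative than the mean of all samples by about 3 SD, 99.7% confidence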;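 note: fluorescence intensity change per second fitted from 20 to 320 s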); settings: Recombinant KvBeta, NADPH fluorescence decrease slope, 10 min; at 10 µM; stronger effect = lower value
# [6] = target: Alpha-2C adrenergic receptor (Homo sapiens) (UniProt P18825); assay: modulators of alpha2C/GIRK thallium flux, primary screen, cell-based, HEK293 alpha2C/GIRK1/2 (AID 624;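 active = fluorescence slope after compound addition differing from the mean of all screened samples at 99.7% confidence, in either direction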;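 note: slope of fluorescence ratio to pre-addition baseline per second over 15 to 24 s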); settings: thallium flux BTC fluorescence, at 10 µM, actives lie on both sides
# [7] = inhibitors of Sendai virus-induced IRF3 signaling, primary screen, TLR/RLR signaling modifier project, cell-based, Sendai virus stimulus, luciferase, 10K MLSCN set (AID 602276;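 active = inhibition at or above 50% at 10 µM; inactive = inhibition below 50%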;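 note: firefly luciferase from ISG56 promoter only with Renilla not read in this screen; 0% = Sendai virus plus DMSO and 100% = medium plus DMSO without virus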); settings: HEK293 RL24 IRF3 luciferase reporter, at 10 µM, stronger effect = higher value
# [8] = inhibitors of poly I:C-induced TLR3 signaling, primary screen, cell-based, poly I:C stimulus, luciferase, 10K MLSCN set (AID 602277); settings: HEK293-TLR3 RL24 IRF3 luciferase reporter, at 10 µM, stronger effect = higher value
# Alpha-2C adrenergic receptor (Homo sapiens), sequence (P18825 whole entry, looked up): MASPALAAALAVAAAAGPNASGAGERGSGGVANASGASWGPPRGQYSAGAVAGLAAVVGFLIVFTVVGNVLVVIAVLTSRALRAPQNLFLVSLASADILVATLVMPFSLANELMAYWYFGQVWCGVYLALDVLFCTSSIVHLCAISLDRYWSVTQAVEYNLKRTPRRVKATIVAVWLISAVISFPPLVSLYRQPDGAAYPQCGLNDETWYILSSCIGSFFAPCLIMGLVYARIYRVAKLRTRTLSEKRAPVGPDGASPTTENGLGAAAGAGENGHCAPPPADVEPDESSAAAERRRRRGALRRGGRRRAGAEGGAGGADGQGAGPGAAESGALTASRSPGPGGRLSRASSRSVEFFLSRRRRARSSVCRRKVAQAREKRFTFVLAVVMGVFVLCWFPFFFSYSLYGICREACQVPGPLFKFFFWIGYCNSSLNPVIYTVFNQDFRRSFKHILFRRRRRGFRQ
# Voltage-gated potassium channel subunit beta-2 (Rattus norvegicus), sequence (P62483 whole entry, looked up): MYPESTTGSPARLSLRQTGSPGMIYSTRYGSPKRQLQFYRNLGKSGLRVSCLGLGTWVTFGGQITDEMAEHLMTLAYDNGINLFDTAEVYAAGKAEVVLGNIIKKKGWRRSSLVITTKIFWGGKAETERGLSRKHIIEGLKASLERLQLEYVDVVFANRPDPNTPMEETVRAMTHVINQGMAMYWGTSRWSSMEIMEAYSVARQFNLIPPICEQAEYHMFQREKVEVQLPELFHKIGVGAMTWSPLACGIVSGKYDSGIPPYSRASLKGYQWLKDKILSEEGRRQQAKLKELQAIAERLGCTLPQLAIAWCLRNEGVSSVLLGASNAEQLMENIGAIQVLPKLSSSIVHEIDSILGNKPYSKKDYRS
Compound,cell count [1],inhibition [1],inhibition of aggregation [2],nuclei count [2],inhibition [3],nuclei count [3],fluorescence slope [4],NADPH fluorescence slope [5],slope [6],inhibition [7],inhibition [8]
COc1ccc(-c2nc(C#N)c(N3CCOCC3)o2)cc1OC,257,-4.8% (inactive),30.6% (active),92.9%,-16.3% (inactive),98.5%,-0.341 (inactive),-1.9e-05 (inactive),0.00341 (inactive),9.75% (inactive),-1.53% (inactive)
O=c1[nH]cnc2c1nc(SCc1ccccc1)n2C1OC(CO)C(O)C1O (centres undefined),459,14.3% (inactive),10.4% (inactive),71.9%,-9.9% (inactive),110%,-0.597 (inactive),1.2e-06 (inactive),0.00624 (inactive),10.8% (inactive),24% (inactive)
CCOC(=O)N1CCN(C(=O)CN2C(=O)COc3ccc(C)cc32)CC1,590,1.5% (inactive),9.7% (inactive),98.6%,-64.6% (inactive),107%,-0.364 (inactive),-3.7e-05 (inactive),0.00215 (inactive),7.89% (inactive),29.7% (inactive)
Cn1c(=O)c(=O)n(C)c2cc(S(=O)(=O)CCC(=O)N3CCOCC3)ccc21,773,0.9% (inactive),22.5% (inactive),93%,-79.8% (inactive),113%,-0.569 (inactive),-1.9e-06 (inactive),0.00791 (inactive),8.53% (inactive),5.94% (inactive)
CCCS(=O)(=O)N1CCCC(C(=O)NC2CCCC(C)C2C)C1 (centres undefined),357,-0.5% (inactive),7.4% (inactive),92.6%,-13.1% (inactive),105%,-0.551 (inactive),2.2e-05 (inactive),0.00599 (inactive),9.58% (inactive),-2.45% (inactive)
O=C(c1cnn2c(C(F)F)cc(C3CC3)nc12)N1CCOCC1,666,-0.3% (inactive),3.1% (inactive),96.7%,-13.3% (inactive),94.3%,-0.376 (inactive),2.5e-06 (inactive),0.00295 (inactive),6.43% (inactive),18.5% (inactive)
Cc1cc(C)nc(SC2=CS(=O)(=O)c3ccccc32)n1,409,4.2% (inactive),-0.8% (inactive),107%,-15.3% (inactive),95.9%,-0.358 (inactive),3.3e-05 (inactive),0.00592 (inactive),9.85% (inactive),-5.16% (inactive)
Cc1c(C(=O)OC2CCCCC2)[nH]c2c1C(=O)CC(C)(C)C2,342,-8.9% (inactive),-22% (inactive),108%,14.6% (inactive),68.9%,-0.407 (inactive),-9.3e-06 (inactive),0.00193 (inactive),-3% (inactive),-13.3% (inactive)
Cc1cc(NC(=O)COc2cccc(C)c2C)no1,684,6.5% (inactive),-9.8% (inactive),104%,-16.6% (inactive),121%,-0.549 (inactive),-2.5e-05 (inactive),0.00696 (inactive),-0.401% (inactive),0.183% (inactive)
